# In PubChem BioAssay (Tox21):
# Inconclusive results are not listed. Entries that show only a call come without a potency. A number with no mark means an inactive call. Calls of active or inactive are those of the source. Calls come from the whole dose curve; as a rule, active = well fitted cell-killing curve with a large enough effect in the repeat runs; inconclusive = weak or mixed curves, or effect the other way; inactive = flat fitted curve, though single readings scatter.
# How the values were obtained:
# [1] = cAMP Responsive Elements (CRE) small molecule antagonists, cell-based qHTS assay: qHTS cell viability counter screen (AID 2060913); settings: CRE-bla HEK293T viability, CellTiter-Glo luminescence, 5 h; series mostly up to 92.4 µM; note: nearly all actives have a fitted effect of over 40% in size
# Method in brief: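 HEK293T CRE-bla, 2,000 cells/well, 18 h preincubation; cpd in DMSO + NKH477 0.25 uM final, 3 h 37 C/5% CO2; LiveBLAzer 2 h RT, then CellTiter-Glo 30 min RT, luminescence.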
# [2] = cAMP Responsive Elements (CRE) small molecule agonists, cell-based qHTS assay: qHTS cell viability counter screen (AID 2060914); settings: CRE-bla HEK293T viability, CellTiter-Glo luminescence, 5 h; series mostly up to 92.4 µM; note: nearly all actives have a fitted effect of over 50% in size
# Method in brief: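 In the same wells as the reporter read, viability of CRE-bla HEK 293T cells was quantified by CellTiter-Glo luminescence after a 3 h compound exposure.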
Compound,Potency [1],Potency [2],"viability change, negative = cytotoxic [1]","activity change, negative = cytotoxicity [2]"
CC1=C(/C=C/C(C)=C/C=C/C(C)=C/CO)C(C)(C)CCC1,inactive,inactive,–,–
CCN(CC)CCSC(=O)C(c1ccccc1)c1ccccc1,inactive,inactive,–,–
CCSC(=O)N(CC)CC,inactive,inactive,–,–
CC1(C)Cc2cccc(N)c2O1,inactive,inactive,–,–
COC(=O)C1=C(C)NC(C)=C(C(=O)OCC(C)=O)C1c1ccccc1[N+](=O)[O-] (stereo unspecified),inactive,inactive,–,–
Nc1ccc(Oc2ccc(Cl)cc2)cc1,inactive,inactive,–,–
CC(O)C#CC(C)O (stereo unspecified),inactive,inactive,–,–
CO[C@]1(NC(=O)CSC(F)F)C(=O)N2C(C(=O)O)=C(CSc3nnnn3CCO)CO[C@H]21,inactive,inactive,–,–
CC(=O)Oc1cc(C(C)C)c(OCCN(C)C)cc1C,inactive,inactive,–,–
CCOC(=O)COC(=O)c1cc(Oc2ccc(C(F)(F)F)cc2Cl)ccc1[N+](=O)[O-],inactive,inactive,–,–
FC(F)(F)c1ccccc1-n1ccnc1,inactive,inactive,–,–
C/C(=N\O)c1ccc(OCC(=O)N2CCCCC2)cc1,inactive,inactive,–,–
CCCCCC[C@@H](O)C/C=C\CCCCCCCC(=O)O,inactive,inactive,–,–
CC#C[C@]1(O)CC[C@H]2[C@@H]3CCC4=CC(=O)CCC4=C3[C@@H](c3ccc(N(C)C)cc3)C[C@@]21C,inactive,inactive,–,–
O=C(O)C1(C(=O)Nc2ccc(Cl)cc2Cl)CC1,inactive,inactive,–,–
CCN1CCC[C@H]1CNC(=O)c1c(O)c(Cl)cc(Cl)c1OC,inactive,inactive,–,–
O=C(C(=O)c1ccc(Br)cc1)c1ccc(Br)cc1,–,–,-3.96% [at 18.9 µM],-3.4% [at 18.9 µM]
COC(=O)[C@H](Cc1ccccc1)NC(=O)[C@@H](N)CC(=O)O,inactive,inactive,–,–
C=C(C)[C@@H]1CC[C@@H](C)C[C@@H]1O,inactive,inactive,–,–
CCCCCCCCOc1ccccc1C(=O)Nc1ccc(C(=O)OCC[N+](C)(CC)CC)cc1,inactive,inactive,–,–
CC(=O)OCC1=C(C(=O)O)N2C(=O)[C@@H](NC(=O)CSc3ccncc3)[C@H]2SC1,inactive,inactive,–,–
CN1CCCN=C1COC(=O)C(O)(c1ccccc1)C1CCCCC1 (stereo unspecified),inactive,inactive,–,–
N#Cc1ccc(CC(=O)c2cccc(C(F)(F)F)c2)cc1,inactive,inactive,–,–
CCN(Cc1cccc(S(=O)(=O)O)c1)c1ccc(C(=C2C=CC(=[N+](CC)Cc3cccc(S(=O)(=O)[O-])c3)C=C2)c2ccccc2)cc1,inactive,inactive,–,–

Compound,Potency [1],Potency [2],"viability change, negative = cytotoxic [1]","activity change, negative = cytotoxicity [2]"
C[C@]12CCC(=O)C=C1CC[C@@H]1[C@@H]2[C@@H](O)C[C@@]2(C)[C@H]1CC[C@]2(O)C(=O)CO,inactive,inactive,–,–
C=Cc1ccc(O)c(OC)c1,inactive,inactive,–,–
[Cl][Au]([Cl])[Cl],inactive,inactive,–,–
CC(=O)Nc1ccc(OC(=O)c2ccccc2OC(C)=O)cc1,inactive,inactive,–,–
CCOCC(O)COc1ccc(NC(=O)CC[S+](C)C)cc1 (stereo unspecified),inactive,inactive,–,–
CC(=O)N(CC(O)CN(C(C)=O)c1c(I)c(C(=O)NCC(O)CO)c(I)c(C(=O)NCC(O)CO)c1I)c1c(I)c(C(=O)NCC(O)CO)c(I)c(C(=O)NCC(O)CO)c1I (stereo unspecified),inactive,inactive,–,–
O=C(O)c1cccc(C(=O)O)c1,inactive,inactive,–,–
CC(C)OC(C)C,inactive,inactive,–,–
CSc1nc(NC2CC2)nc(NC(C)(C)C)n1,inactive,inactive,–,–
C1CCCCC1,inactive,inactive,–,–
Nc1nc(=S)c2[nH]cnc2[nH]1,inactive,inactive,–,–
Cc1ccc([N+](=O)[O-])cc1S(=O)(=O)O,inactive,inactive,–,–
C1CCC2(CCCCO2)OC1,inactive,inactive,–,–
CC(=O)CC(C)(C)O,inactive,inactive,–,–
CCCCCCC(=O)c1ccccc1,inactive,inactive,–,–
CC(C(=O)O)c1ccc(/C=C2\CCCCC2=O)cc1 (stereo unspecified),inactive,inactive,–,–
O=C(O)CCCCCCCCC(=O)O,inactive,inactive,–,–
CC(COc1ccc(C(C)(C)C)cc1)OS(=O)OCCCl (stereo unspecified),inactive,inactive,–,–
CC(=O)OC1C2(C)CCC(C2)C1(C)C (stereo unspecified),inactive,inactive,–,–
CC(C)CC(=O)OCc1ccccc1,inactive,inactive,–,–
COc1ccc2c(c1)c(CC(=O)O)c(C)n2C(=O)c1ccc(Cl)cc1,inactive,inactive,–,–
CC(=O)Oc1ccccc1C(=O)O,inactive,inactive,–,–
CC1(C)COCN1,inactive,inactive,–,–
C1CCC2=NCCCN2CC1,inactive,inactive,–,–
